{"source": "PubChem BioAssay AID2202241", "about": "(National Center for Advancing Translational Sciences (NCATS), 2025)", "note": "Active and inactive are the calls of the source. How the calls were made is not given here. Square brackets hold non-standard residues; d marks the D form. Peptide text beside a SMILES is read from it. * marks the point of attachment. Dolaproine = CO[C@@H]([C@@H]1CCCN1)[C@@H](C)C(=O)O; Dil = CC[C@H](C)[C@H](NC)[C@@H](CC(=O)O)OC; NMe2Val = CC(C)[C@@H](C(=O)*)N(C)C; X1 = C[C@@H](N*)[C@@H](O)c1ccccc1; NMeV = CN[C@H](C(=O)O)C(C)C", "data": [{"experiment": "Identification of antibody-drug conjugate (ADC) payloads which are substrates of ATP-binding cassette drug efflux transporters: cell line panel data", "details": "99 cancer cell line panel, CellTiter-Glo viability, 48 h; stronger effect = lower value", "excerpt": "Antibody-drug conjugates (ADCs) feature an antibody recognizing a specific protein joined to a potent toxic payload. Numerous antibody-drug conjugates have received FDA approval; however, clinical resistance arises. Resistance mechanisms include decreased expression or mutation of the antibody target, impaired payload release, or increased expression of ATP-binding cassette (ABC) efflux transporters associated with multidrug resistance. We therefore sought to characterize the activity of ADC payloads across a broad set of cancer cell lines. We performed a high-throughput screen with 27 common ADC payloads against a panel of 99 cell lines to assess sensitivity to various payloads. Duocarmycin DM and PNU-159682 were exquisitely toxic across the panel of cancer cell lines of varying origins. These findings highlight the potentially broad applicability of Duocarmycin DM and PNU-159682 as ADC payloads in future ADC development.\nCompounds were sourced from Levena Biopharma (San Diego, CA), Selleck Chem (Houston, TX), ChemieTek (Indianapolis, IN), or Microsource Discovery Systems (Gaylordsville, CT). Cell line sources and culture conditions were as follows: CAL-27 (ATCC: CRL-2095) and Hs 766T (ATCC: HTB-134) were grown in DMEM media +10% FBS. RKO (ATCC: CRL-2577), A-427 (ATCC: […]), BT-20 (ATCC: HTB-19), Detroit562 (ATCC: CCL-138), HARA-B (Cytion: 300465), PA-1 (ATCC: CRL-1572), TCCSUP (ATCC: […]), UM-UC-3 (ATCC: CRL-1749), and WI-38 (ATCC: CCL-75) were grown in EMEM media +10% FBS. AGS (ATCC: CRL-1739) was grown in F12K media +10% FBS. JJN-3 (DSMZ: ACC 541) was grown in IMDM media +20% FBS. 769-P (ATCC: CRL-1933), 786-O (ATCC: CRL-1932), A-375 (ATCC: CRL-1619), A-431 (ATCC: CRL-1555), A-549 (ATCC: CCL-185), A2780 (Cytion: 300491), ACHN (ATCC: CRL-1611), BT-474 (ATCC: HTB-20), BT-549 (ATCC: HTB-122), CCRF-CEM (ATCC: CCL-119), Daudi (ATCC: CCL-213), HaCaT (Cytion: 300493), HCC38 (ATCC: CRL-2314), HCC827 (ATCC: CRL-2868), HCT15 (ATCC: CCL-225), HEL 92.1.7 (ATCC: TIB-180), Hs 352.Sk (ATCC: CRL-7250), Hs578T (ATCC: HTB-126), HT-1080 (ATCC: CCL-121), HuCC-T1 (Riken Bioresource Center: RCB1960), HuP-T3 (DSMZ: ACC 259), HuP-T4 (DSMZ: ACC 223), IM-9 (ATCC: CCL-159), JJ012 (Gift: Karina Galoian (University of Miami)), JM-1 (ATCC: CRL-10423), K-562 (ATCC: CCL-243), Kasumi-3 (ATCC: CRL-2725), KMS-12-BM (DSMZ: ACC 551), LOUCY (ATCC: CRL-2629), LoVo (ATCC: CCL-229), MCF-7 (ATCC: HTB-22), MDA-MB-231 (ATCC: HTB-26), MDA-MB-436 (ATCC: HTB-130), MDA-MB-468 (ATCC: HTB-132), MIA PaCa-2 (ATCC: CRL-1420), MM1.R (ATCC: CRL-2975), MM1.S (ATCC: CRL-2974), NALM-6 (ATCC: CRL-3273), NCI-H1299 (ATCC: CRL-5803), NCI-H1355 (ATCC: CRL-5865), NCI-H1395 (ATCC: CRL-5868), NCI-H1437 (ATCC: CRL-5872), NCI-H2122 (ATCC: CRL-5985), NCI-H2170 (ATCC: CRL-5928), NCI-H226 (ATCC: CRL-5826), NCI-H23 (ATCC: CRL-5800), NCI-H322M (NIH: NCI-60), NCI-H460 (ATCC: HTB-177), NCI-H522 (ATCC: CRL-5810), NCI-H929 (ATCC: CRL-3580), NIH 3T3 (ATCC: CRL-1658), OCI-M2 (DSMZ: ACC 619), OPM-2 (DSMZ: ACCC 50), OVCAR-3 (ATCC: HTB-161), OVCAR-4 (Gift: Phil Lorenzi MD Anderson), OVCAR-8 (Gift: Phil Lorenzi MD Anderson), Panc 10.05 (ATCC: CRL-2547), PANC-1 (ATCC: CRL-1469), Pfeiffer (ATCC: CRL-2632), PL45 (ATCC: CRL-2558), PSN1 (ATCC: CRL-3211), Raji (ATCC: CCL-86), RD (Gift: Mari Yohe NCI), RPMI-8226 (ATCC: CRM-CCL-155), RS4;11 (ATCC: CRL-1873), SK-BR-3 (ATCC: HTB-30), SK-MEL-28 (ATCC: HTB-72), SMS-CTR (Gift: Mari Yohe NCI), SNU-16 (ATCC: CRL-5974), SU-DHL-8 (ATCC: CRL-2961), SU.86.86 (ATCC: CRL-1837), SW1990 (ATCC: CRL-2172), SW403 (ATCC: CCL-230), SW480 (ATCC: CCL-228), SW579 (ATCC: HTB-107), T-47D (ATCC: HTB-133), T24 (ATCC: HTB-4), and U-937 (ATCC: CRL-1593.2) were grown in RPMI +10% FBS. U266B1 (ATCC: TIB-196) were grown in RPMI +15% FBS. ME-1 (ATCC: HB-119), MOLM-13 (DSMZ: ACC 554), AMO1 (DSMZ: ACC 538), MOLP-8 (DSMZ: ACC 569), MV4-11 (ATCC: CRL-9591), PL-21 (DSMZ: ACC 536), and L-363 (DSMZ: ACC 49) were grown in RPMI +20% FBS. […]", "values": [{"compound": "CC[C@H](C)[C@@H]([C@@H](CC(=O)N1CCC[C@H]1[C@H](OC)[C@@H](C)C(=O)N[C@H](C)[C@@H](O)c1ccccc1)OC)N(C)C(=O)[C@@H](NC(=O)[C@H](C(C)C)N(C)C)C(C)C", "viability AUC": "699 (active)"}, {"compound": "CC[C@H](C)[C@@H]1NC(=O)CNC(=O)[C@H]2Cc3c([nH]c4cc(O)ccc34)S(=O)C[C@H](NC(=O)CNC1=O)C(=O)N[C@@H](CC(N)=O)C(=O)N1C[C@H](O)C[C@H]1C(=O)N[C@@H]([C@@H](C)[C@@H](O)CO)C(=O)N2", "note": "(stereo partly specified)", "viability AUC": "992 (active)"}, {"compound": "COc1cc2cc(c1Cl)N(C)C(=O)C[C@H](OC(=O)[C@H](C)N(C)C(=O)CCC(C)(C)S)[C@]1(C)OC1[C@H](C)C1C[C@@](O)(NC(=O)O1)[C@H](OC)/C=C/C=C(\\C)C2", "note": "(stereo partly specified)", "viability AUC": "777 (active)"}, {"compound": "COc1cc2cc(c1Cl)N(C)C(=O)C[C@H](OC(=O)[C@H](C)N(C)C(=O)CCS)[C@]1(C)OC1[C@H](C)C1C[C@@](O)(NC(=O)O1)[C@H](OC)/C=C/C=C(\\C)C2", "note": "(stereo partly specified)", "viability AUC": "817 (active)"}, {"compound": "CC[C@H](C)[C@@H]([C@@H](CC(=O)N1CCC[C@H]1[C@H](OC)[C@@H](C)C(=O)N[C@H](C)[C@@H](O)c1ccccc1)OC)N(C)C(=O)[C@@H](NC(=O)[C@@H](NC)C(C)C)C(C)C", "note": "(H-[NMeV]V[Dil][Dolaproine]-X1)", "viability AUC": "816 (active)"}, {"compound": "COc1cc2cc(c1Cl)N(C)C(=O)C[C@H](OC(=O)C(C)C)[C@]1(C)O[C@H]1[C@H](C)[C@@H]1C[C@@](O)(NC(=O)O1)[C@H](OC)C=CC=C(C)C2", "viability AUC": "756 (active)"}, {"compound": "COc1cccc2c1C(=O)c1c(O)c3c(c(O)c1C2=O)C[C@@](O)(C(=O)CO)CC3OC1CC(N2CCOC(OC)C2)C(O)C(C)O1", "note": "(stereo partly specified)", "viability AUC": "666 (active)"}, {"compound": "CC[C@H](C)[C@H](NC(=O)[C@H]1CCCCN1C)C(=O)N(C)[C@H](C[C@@H](OC(C)=O)c1nc(C(=O)O)cs1)C(C)C", "viability AUC": "982 (active)"}, {"compound": "CC[C@H](C)[C@H](NC(=O)[C@H]1CCCCN1C)C(=O)N(C)[C@H](C[C@@H](OC(C)=O)c1nc(C(=O)N[C@@H](Cc2ccccc2)C[C@H](C)C(=O)O)cs1)C(C)C", "viability AUC": "793 (active)"}, {"compound": "CC[C@H](C)[C@@H]([C@@H](CC(=O)N1CCC[C@H]1[C@H](OC)[C@@H](C)C(=O)N[C@@H](Cc1ccccc1)C(=O)O)OC)N(C)C(=O)[C@@H](NC(=O)[C@H](C(C)C)N(C)C)C(C)C", "note": "(NMe2Val-V[Dil][Dolaproine]F-OH)", "viability AUC": "932 (active)"}, {"compound": "COc1cc2cc(C(=O)N3C[C@@H](CCl)c4c3cc(O)c3ccccc43)[nH]c2c(OC)c1OC", "viability AUC": "654 (active)"}]}]}
